The campaign covered roughly 5,500 compounds. About 2,000 (36%) were called active. Another 18% or so got no clear call; they are omitted. This is one part of the list. A number with no mark means an inactive call. Rule as the data show it: active = normalized growth mostly below about 0.91 (no sharp cut-off); inconclusive = no clear call, values can overlap the other calls; inactive = mostly above about 0.92.
Experiment: chemical genetic growth profiling, strain panel (AID 1159580);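 also: tested at 20 µM; growth read once vehicle control cultures reached saturation at 30 °C; 1 = growth at the plate median or of vehicle wells; lower values mean less growth of the strain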
Conditions: S. cerevisiae deletion strains, growth OD
[1] = locus YHR030C, strain SLT2, hits give low values
[2] = locus YHR079C, strain IRE1, hits give low values
[3] = locus YJL095W, strain BCK1, hits give low values
[4] = locus YJR066W, strain TOR1, hits give low values
[5] = locus YLR113W, strain HOG1, hits give low values
[6] = locus YNL183C, strain NPR1, hits give low values
[7] = locus YOR231W, strain MKK1, hits give low values
[8] = locus YPL256C, strain CLN2, hits give low values

CCOc1ccc2nc(S(N)(=O)=O)sc2c1
normalized growth [1]: 0.978
normalized growth [2]: 0.969
normalized growth [3]: 1.02
normalized growth [4]: 0.924
normalized growth [5]: 1.05
normalized growth [6]: 0.927
normalized growth [7]: 0.955
normalized growth [8]: 0.963

CCOc1ccc2nc3cc(N)ccc3c(N)c2c1
normalized growth (locus YAL021C, strain ccr4, hits give low values): 0.749 (active)
normalized growth (locus YAL026C, strain drs2, hits give low values): 0.607 (active)
normalized growth (locus YAL030W, strain snc1, hits give low values): 0.63 (active)
normalized growth (locus YBL061C, strain skt5, hits give low values): 0.745 (active)
normalized growth (locus YBR009C, strain hhf1, hits give low values): 0.353 (active)
normalized growth (locus YBR023C, strain chs3, hits give low values): 0.721 (active)
normalized growth (locus YBR171W, strain sec66, hits give low values): 1.07
normalized growth (locus YBR231C, strain swc5, hits give low values): 0.702 (active)
normalized growth (locus YBR279W, strain paf1, hits give low values): 0.51 (active)
normalized growth (locus YCL011C, strain gbp2, hits give low values): 0.447 (active)
normalized growth (locus YCL016C, strain dcc1, hits give low values): 0.462 (active)
normalized growth (locus YCL061C, strain MRC1, hits give low values): 0.846 (active)
normalized growth (locus YCL069W, strain vba3, hits give low values): 0.834 (active)
normalized growth (locus YCR088W, strain abp1, hits give low values): 0.695 (active)
normalized growth (locus YDL005C, strain med2, hits give low values): 0.981
normalized growth (locus YDL040C, strain nat1, hits give low values): 0.779 (active)
normalized growth (locus YDR001C, strain nth1, hits give low values): 0.94
normalized growth (locus YDR069C, strain doa4, hits give low values): 0.696 (active)
normalized growth (locus YDR137W, strain rgp1, hits give low values): 0.985
normalized growth (locus YDR159W, strain sac3, hits give low values): 1.06
normalized growth (locus YDR195W, strain ref2): 0.823 (active)
normalized growth (locus YDR297W, strain sur2, hits give low values): 0.705 (active)
normalized growth (locus YDR334W, strain swr1, hits give low values): 1.03
normalized growth (locus YDR335W, strain msn5, hits give low values): 0.907 (active)
normalized growth (locus YDR392W, strain spt3, hits give low values): 0.803
normalized growth (locus YEL003W, strain gim4, hits give low values): 0.534 (active)
normalized growth (locus YEL037C, strain rad23, hits give low values): 0.785 (active)
normalized growth (locus YEL061C, strain CIN8 (second series), hits give low values): 0.997
normalized growth (locus YER015W, strain faa2, hits give low values): 0.641 (active)
normalized growth (locus YER016W, strain bim1, hits give low values): 0.679 (active)
normalized growth (locus YER111C, strain swi4, hits give low values): 0.987
normalized growth (locus YER155C, strain BEM2 (second series), hits give low values): 0.856 (active)
normalized growth (locus YFR010W, strain ubp6, hits give low values): 0.683 (active)
normalized growth (locus YGL167C, strain pmr1, hits give low values): 1.03
normalized growth (locus YGL173C, strain kem1, hits give low values): 0.677 (active)
normalized growth (locus YGL227W, strain vid30, hits give low values): 0.754 (active)
normalized growth (locus YGL240W, strain doc1, hits give low values): 1.06
normalized growth (locus YGL253W, strain hxk2, hits give low values): 0.761 (active)
normalized growth (locus YHR013C, strain ard1, hits give low values): 0.747 (active)
normalized growth (locus YHR027C, strain rpn1, hits give low values): 0.618 (active)
normalized growth [1]: 0.967
normalized growth [2]: 0.89
normalized growth (locus YHR142W, strain chs7, hits give low values): 0.801 (active)
normalized growth (locus YJL092W, strain hpr5, hits give low values): 0.803 (active)
normalized growth (locus YJL095W, strain BCK1 (second series), hits give low values): 0.785 (active)
normalized growth [3]: 0.935
normalized growth (locus YJL115W, strain asf1, hits give low values): 0.987
normalized growth (locus YJL129C, strain trk1, hits give low values): 0.648 (active)
normalized growth (locus YJL154C, strain vps35, hits give low values): 0.97
normalized growth (locus YJL164C, strain tpk1, hits give low values): 0.379 (active)
normalized growth (locus YJL166W, strain qcr8, hits give low values): 0.583 (active)
normalized growth (locus YJL187C, strain SWE1, hits give low values): 0.846 (active)
normalized growth [4]: 0.851
normalized growth (locus YKL160W, strain elf1, hits give low values): 0.733 (active)
normalized growth (locus YKR026C, strain gcn3, hits give low values): 0.864 (active)
normalized growth (locus YKR091W, strain srl3, hits give low values): 0.875 (active)
normalized growth (locus YLL001W, strain dnm1, hits give low values): 0.662 (active)
normalized growth (locus YLL026W, hits give low values): 0.508 (active)
normalized growth (locus YLL041C, strain sdh2, hits give low values): 0.863 (active)
normalized growth (locus YLR027C, strain aat2, hits give low values): 0.481 (active)
normalized growth [5]: 0.961
normalized growth (locus YLR221C, strain rsa3, hits give low values): 0.541 (active)
normalized growth (locus YLR258W, strain gsy2, hits give low values): 0.529 (active)
normalized growth (locus YLR262C, strain YPT6 (second series), hits give low values): 0.891
normalized growth (locus YLR320W, strain mms22, hits give low values): 0.742 (active)
normalized growth (locus YLR342W, strain FKS1, hits give low values): 0.866 (active)
normalized growth (locus YLR357W, strain rsc2, hits give low values): 1.09
normalized growth (locus YLR370C, strain arc18, hits give low values): 0.704 (active)
normalized growth (locus YLR384C, strain iki3, hits give low values): 0.85 (active)
normalized growth (locus YML120C, strain ndi1, hits give low values): 0.252 (active)
normalized growth (locus YMR058W, strain fet3, hits give low values): 0.587 (active)
normalized growth (locus YMR125W, strain sto1, hits give low values): 0.892
normalized growth (locus YMR129W, hits give low values): 0.659 (active)
normalized growth (locus YMR205C, strain PFK2, hits give low values): 0.751 (active)
normalized growth (locus YMR231W, strain pep5, hits give low values): 0.883 (active)
normalized growth (locus YNL071W, strain lat1, hits give low values): 0.909 (active)
normalized growth [6]: 0.875
normalized growth (locus YNL209W, strain ssb2, hits give low values): 0.53 (active)
normalized growth (locus YNL248C, strain rpa49, hits give low values): 0.827 (active)
normalized growth (locus YNL322C, strain KRE1 (second series), hits give low values): 1
normalized growth (locus YNR049C, strain mso1, hits give low values): 1
normalized growth (locus YOR001W, strain rrp6, hits give low values): 0.365 (active)
normalized growth (locus YOR070C, strain gyp1, hits give low values): 0.607 (active)
normalized growth (locus YOR080W, strain dia2, hits give low values): 0.876 (active)
normalized growth (locus YOR083W, strain WHI5, hits give low values): 0.58 (active)
normalized growth (locus YOR106W, strain vam3, hits give low values): 0.489 (active)
normalized growth [7]: 0.901
normalized growth (locus YOR265W, strain rbl2, hits give low values): 0.61 (active)
normalized growth (locus YOR270C, strain vph1, hits give low values): 0.707 (active)
normalized growth (locus YOR290C, strain snf2, hits give low values): 0.441 (active)
normalized growth (locus YPL051W, strain arl3, hits give low values): 0.653 (active)
normalized growth (locus YPL078C, strain atp4, hits give low values): 0.813 (active)
normalized growth (locus YPL106C, strain sse1, hits give low values): 0.719 (active)
normalized growth (locus YPL240C, strain hsp82, hits give low values): 0.623 (active)
normalized growth [8]: 1.03
